About 2,700 (0.93%) of roughly 290,000 compounds were called active. The rule behind the calls is not given here. The list comes from a sample in which actives are over-represented; it also holds similar structures and randomly drawn compounds.
Target: Eukaryotic translation initiation factor 4H (Homo sapiens) (UniProt Q15056)
Experiment: human eIF4H binding inhibitors, primary screen, translation initiation inhibitor project, biochemical, uHTS, fluorescence polarization (AID 2012);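 note: calls also rest on retests at 20 µM and on dose response follow-up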
Settings: eIF4H fluorescence polarization binding assay, stronger effect = higher value

## CC(=O)N1CCN(c2ccccc2NC(=S)NC(=O)c2cc3ccccc3o2)CC1
At 35 µM
  inhibition: -11.7% (inactive)

## NS(=O)(=O)c1ccc(NC(=O)COC(=O)c2ccc(Cl)nc2)cc1
At 35 µM
  inhibition: 7.6% (inactive)

## Cc1ccc(NC2CCCN(C(=O)CCC3(C)CC3)C2)cc1C (stereo not given)
At 35 µM
  inhibition: -6.4% (inactive)

## CN1CN(C)c2ccc([N+](=O)[O-])c3cccc1c23
At 35 µM
  inhibition: 2.5% (inactive)

## COc1ccc(COC(=O)c2ccc(Cl)c(S(=O)(=O)N3CCOCC3)c2)cc1F
At 35 µM
  inhibition: 1.3% (inactive)

## CCN(CC)c1ccc(/C=N/Nc2nc(C)cc(C)n2)c(O)c1
At 35 µM
  inhibition: 83.3% (active)
Confirmation average, at 20 µM
  inhibition: 87.6%

## CC(Cc1cccs1)N(Cc1ccc(Cl)cc1)C(=O)c1ccncc1 (stereo not given)
At 35 µM
  inhibition: -2% (inactive)

## Cc1c(-c2cccc(Cl)c2)nc2ccccc2c1C(=O)OCC(=O)N(C)C1CCS(=O)(=O)C1 (stereo not given)
At 35 µM
  inhibition: -7% (inactive)

## CSCCC(NS(=O)(=O)c1ccccc1F)C(=O)N1CC=C(c2ccccc2)CC1 (stereo not given)
At 35 µM
  inhibition: 0% (inactive)

## Cc1ccccc1CN1CCNC(=O)C1CC(=O)NCCC1=CCCCC1 (stereo not given)
At 35 µM
  inhibition: 5.3% (inactive)

## COCCCn1c2nc3ccccc3nc2c2c(=O)n(Cc3ccc(Cl)cc3)c(C)nc21
At 35 µM
  inhibition: -0.3% (inactive)

## S=C(NCc1ccco1)Nc1ccc2c(c1)OCCO2
At 35 µM
  inhibition: -2.7% (active)
Confirmation average, at 20 µM
  inhibition: 51.4%

## CN(C(=O)COC(=O)c1cc(-c2ccco2)nc2ccccc12)C1CCS(=O)(=O)C1 (stereo not given)
At 35 µM
  inhibition: 87.9% (active)

## COc1cccc(NC(=S)NCc2ccco2)c1
At 35 µM
  inhibition: 22.2% (inactive)

## CC1=C(C(=O)Nc2ccccc2)C(c2ccco2)C(C#N)=C(SCC(N)=O)N1 (stereo not given)
At 35 µM
  inhibition: 10.9% (inactive)

## COc1ccc(NS(=O)(=O)c2ccc(F)cc2F)cn1
At 35 µM
  inhibition: 65.2% (active)

## NC(=O)c1ccc(Nc2ccc3nonc3c2[N+](=O)[O-])cc1
At 35 µM
  inhibition: -14.2% (inactive)

## Nc1c(C(=O)c2cccs2)sc2nsc(SCCN3CCCCC3)c12
At 35 µM
  inhibition: 47.9% (inactive)

## N#CC1=C(N)N(c2ccc(F)cc2)C(=O)C1
At 35 µM
  inhibition: 50% (active)

## CCc1nnc(NC(=O)c2nc3nccc(C)n3n2)s1
At 35 µM
  inhibition: -4% (inactive)

## Cc1cc(NC(=O)CCC(=O)N(CC(=O)NC2CCCC2)c2ccc(F)cc2)no1
At 35 µM
  inhibition: -1.3% (inactive)

## Cc1cc(S(=O)(=O)N2CCOCC2)ccc1OCC(=O)N1CCOCC1
At 35 µM
  inhibition: -9.8% (inactive)

## O=C(CSc1ccc(-c2ccccn2)nn1)Nc1ccccc1
At 35 µM
  inhibition: -8.7% (inactive)

## O=C(NC1CCC(O)CC1)c1ccccc1OCc1ccc(F)cc1 (stereo not given)
At 35 µM
  inhibition: 4.1% (inactive)

## O=S(=O)(Oc1ccccc1C(=S)N1CCOCC1)c1ccc(Cl)cc1
At 35 µM
  inhibition: 1% (inactive)

## Cc1nc2c(c(=O)n1Cc1ccco1)c1nc3ccccc3nc1n2Cc1ccccc1
At 35 µM
  inhibition: 68.6% (active)

## Cc1cc(NC(=O)[C@H](C)NC(=O)c2ccco2)ccc1Br
At 35 µM
  inhibition: -0.5% (inactive)

## Cc1ccc(NC(=O)C(CC(=O)O)C2CCCO2)c(C)c1 (stereo not given)
At 35 µM
  inhibition: -7% (inactive)

## NS(=O)(=O)c1ccc(NC(=O)COC(=O)c2ccco2)cc1
At 35 µM
  inhibition: -10.4% (active)
Confirmation average, at 20 µM
  inhibition: 80.1%

## CCN(C(=O)COC(=O)c1cc(S(=O)(=O)N2CCc3ccccc32)ccc1OC)C1CCS(=O)(=O)C1 (stereo not given)
At 35 µM
  inhibition: 3.9% (active)
Confirmation average, at 20 µM
  inhibition: 71.9%

## CCN(CC)c1ccc(/C=N/NC(=O)c2cnccn2)c(O)c1
At 35 µM
  inhibition: 1.5% (inactive)

## COc1ccc(S(=O)(=O)Nc2ccc(F)cc2)c(C)c1C
At 35 µM
  inhibition: 7.4% (inactive)

## CC(=O)NS(=O)(=O)c1ccccc1
At 35 µM
  inhibition: -6.2% (inactive)

## Cc1ccc(C)c(C(C)NC(=O)C2CCCO2)c1 (stereo not given)
At 35 µM
  inhibition: 92.8% (active)

## Cc1cccc(NC(=O)Nc2nnc(-c3ccccc3)o2)c1
At 35 µM
  inhibition: -0.2% (inactive)

## Cc1cc(C)c2nc(NC(=O)C3CCCO3)sc2c1 (stereo not given)
At 35 µM
  inhibition: -3.8% (inactive)

## O=C(COc1ccc([N+](=O)[O-])cc1)Nc1ccc(N2CCCC2)cc1
At 35 µM
  inhibition: 13.8% (inactive)

## CCOc1ccc(S(=O)(=O)Nc2ccc(OC)nc2)cc1
At 35 µM
  inhibition: -8.8% (inactive)

## Cc1cc(C)c2c3c(sc2n1)C(c1ccccc1)C(C#N)=C(N)O3 (stereo not given)
At 35 µM
  inhibition: 1% (inactive)
Confirmation average, at 20 µM
  inhibition: 28.6%

## COc1ccc(CNC(=O)c2cc3c(=O)n4ccccc4nc3n(CC3CCCO3)c2=N)cc1 (stereo not given)
At 35 µM
  inhibition: -5.4% (inactive)

## COc1ccccc1N(C)C(=O)c1cc(S(=O)(=O)N2CCc3ccccc32)cn1C
At 35 µM
  inhibition: -9.4% (inactive)

## COC(=O)c1sccc1NC(=O)COc1ccc(Cl)cc1
At 35 µM
  inhibition: -2% (active)
Confirmation average, at 20 µM
  inhibition: 90%

## CSc1ncc(C(=O)NCCCc2ccccc2)c(C)n1
At 35 µM
  inhibition: -7.3% (inactive)

## Cn1cccc1/C=N/NC(=O)c1ccc(OC(F)(F)C(F)F)cc1
At 35 µM
  inhibition: 9.7% (active)
Confirmation average, at 20 µM
  inhibition: 56.1%

## COc1ccc(C(=O)OCC(=O)NCC2CCCCC2)cc1S(=O)(=O)N1CCCc2ccccc21
At 35 µM
  inhibition: -7.1% (inactive)

## COc1ccccc1NC(=O)N1CCCC1C(=O)NCc1cccs1 (stereo not given)
At 35 µM
  inhibition: -15.4% (inactive)

## CC(=O)c1cnc(SCC(=O)O)nc1C
At 35 µM
  inhibition: -2.4% (active)
Confirmation average, at 20 µM
  inhibition: 82.3%

## Cn1cccc1/C=N/NC(=O)CNc1cccc2ccccc12
At 35 µM
  inhibition: -6.2% (inactive)

## S=C(NCc1ccc2c(c1)OCO2)NCc1ccco1
At 35 µM
  inhibition: -0.2% (inactive)

## Cc1ccnc2nc(C(=O)Nc3nnc(-c4ccccc4)o3)nn12
At 35 µM
  inhibition: 79.8% (active)
Confirmation average, at 20 µM
  inhibition: 77.1%

## CCSCc1nc(N)nc(NCCc2ccccc2)n1
At 35 µM
  inhibition: -0.9% (inactive)

## NS(=O)(=O)c1ccc(NC(=O)COC(=O)c2cc3ccccc3oc2=O)cc1
At 35 µM
  inhibition: -1.4% (inactive)

## CCCNC(=O)CCc1c(C)nc2c(c(C)nn2-c2ccccc2)c1C
At 35 µM
  inhibition: -1.8% (inactive)

## C/C(=C\c1ccco1)C1Nc2cccc3cccc(c23)N1
At 35 µM
  inhibition: 107% (active)

## COc1ccc(C2CC(c3ccc([N+](=O)[O-])cc3)=NN2C(C)=O)cc1 (stereo not given)
At 35 µM
  inhibition: 2.5% (inactive)

## O=C(/C=C/c1ccco1)Nc1cccc(-c2nc3ccccc3[nH]2)c1
At 35 µM
  inhibition: -7.2% (inactive)

## CC(/C=N/NC(=O)c1cc(-c2ccc3ccccc3c2)n[nH]1)=C\c1ccco1
At 35 µM
  inhibition: 66.1% (inactive)
Confirmation average, at 20 µM
  inhibition: -19.6%

## Cc1cccc(C(=O)NC(=S)N(C)C2CCCCC2)c1
At 35 µM
  inhibition: -8.7% (inactive)

## CS(=O)(=O)N1CCc2nc(-c3ccccc3)sc2C1
At 35 µM
  inhibition: -3.4% (inactive)

## Cc1ccc2nc3c(cc(C(=O)NCCc4ccccc4)c(=N)n3CC3CCCO3)c(=O)n2c1 (stereo not given)
At 35 µM
  inhibition: 94.7% (active)

## Nc1ccc(S(=O)(=O)NC(=O)c2ccccc2)cc1
At 35 µM
  inhibition: -6.9% (active)
Confirmation average, at 20 µM
  inhibition: 95.5%

## Cc1cc(C)nc(N/N=C/c2ccncc2)n1
At 35 µM
  inhibition: -8.8% (inactive)

## Cc1ccc(OCc2cc(C(=O)N(C)CCn3ccnc3C)no2)cc1C
At 35 µM
  inhibition: -8.6% (inactive)

## Cc1cc([N+](=O)[O-])ccc1NC(=O)C1CCCO1 (stereo not given)
At 35 µM
  inhibition: -1.7% (inactive)

## Cc1cccn2c(=O)c3cc(C(=O)NCC4CCCO4)c(=N)n(Cc4ccc(F)cc4)c3nc12 (stereo not given)
At 35 µM
  inhibition: -14.9% (inactive)

## CC(C(=O)Nc1ccc(O)c(C(=O)O)c1)N1C(=O)/C(=C/c2cccs2)SC1=S (stereo not given)
At 35 µM
  inhibition: -4.3% (inactive)

## COc1ccc2[nH]c(=O)c(C3c4cc(OC)c(OC)cc4CCN3C(=O)c3ccco3)cc2c1 (stereo not given)
At 35 µM
  inhibition: -6.8% (inactive)

## O=C(CCC(=O)n1ncc2ccccc21)NCc1ccccc1Cl
At 35 µM
  inhibition: -5.2% (inactive)

## CC(/C=N/NC(=O)c1ccncc1)=C\c1ccco1
At 35 µM
  inhibition: 25.2% (inactive)

## O=C(N/N=C/c1ccc(OCc2ccccc2)cc1)c1ccc(O)cc1
At 35 µM
  inhibition: -5.8% (inactive)

## O=C(/C=C/c1ccco1)Nc1ccc(Oc2ccccc2)cc1
At 35 µM
  inhibition: 2.4% (inactive)

## CCS(=O)(=O)N1CCC(N2CCN(c3ccccc3)CC2)CC1
At 35 µM
  inhibition: 7.8% (inactive)

## COc1cc(OC)c(NC(=O)C2CCCN2C(=O)OCc2ccccc2)cc1Cl (stereo not given)
At 35 µM
  inhibition: -2% (inactive)

## COc1ccccc1CCNC(=O)c1c(C)nn(CC(C)C)c1Cl
At 35 µM
  inhibition: -10.7% (inactive)

## CN(C(=O)C1CCN(c2ncnc3c2nc2n3CCCCC2)CC1)C1CCCCC1
At 35 µM
  inhibition: -2.5% (inactive)

## O=C1CC(N2CCN(c3ccc(F)cc3)CC2)C(=O)N1c1ccccc1 (stereo not given)
At 35 µM
  inhibition: -4% (inactive)

## N/C(=N\OS(=O)(=O)c1cccc([N+](=O)[O-])c1)c1ccncc1
At 35 µM
  inhibition: 73.8% (active)
Confirmation average, at 20 µM
  inhibition: 88.7%

## O=C(N/N=C/c1ccccc1O)C1CCCC1
At 35 µM
  inhibition: -4.4% (inactive)

## CN(C(=O)COC(=O)c1nc(Cl)ccc1Cl)C1CCS(=O)(=O)C1 (stereo not given)
At 35 µM
  inhibition: 10.5% (inactive)

## CCC1C(=O)NCCN1C(=O)c1ccc2nc(Cc3ccc(OC)cc3)oc2c1 (stereo not given)
At 35 µM
  inhibition: -1.1% (inactive)

## O=C(COc1ccc(/C=N/NC(=O)c2ccc(O)cc2)cc1)Nc1ccc([N+](=O)[O-])cc1
At 35 µM
  inhibition: -1.7% (active)
Confirmation average, at 20 µM
  inhibition: 85.6%

## COC(=O)c1sccc1NC(=O)c1ccc(Cl)cc1
At 35 µM
  inhibition: -1.7% (inactive)

## COc1ccc(/C=N/NC(=O)c2cccc(C(F)(F)F)c2)cc1
At 35 µM
  inhibition: -2.2% (inactive)

## Cc1ccc(Cn2c(C)nc3c(c2=O)c2nc4ccccc4nc2n3Cc2ccco2)cc1
At 35 µM
  inhibition: 18% (inactive)

## CO/N=C(\N)c1ccc([N+](=O)[O-])cc1
At 35 µM
  inhibition: 0.6% (inactive)

## O=C1CCCC2=C1C(c1cccs1)CC(=O)N2c1ccc(F)cc1 (stereo not given)
At 35 µM
  inhibition: -3.5% (inactive)

## CCCCc1ccc(NC(=O)NCc2cccnc2)cc1
At 35 µM
  inhibition: -1.5% (inactive)

## O=C(N/N=C/c1cccc([N+](=O)[O-])c1)c1ccncc1
At 35 µM
  inhibition: 0.8% (inactive)

## O=C(CSc1ccc(-c2ccc(Br)cc2)nn1)NCC1CCCO1 (stereo not given)
At 35 µM
  inhibition: 3.3% (inactive)

## Cc1ccc(S(=O)(=O)NC(=O)c2cccc(C)c2)cc1
At 35 µM
  inhibition: -5% (inactive)

## N#CC1=C(N)Oc2c(sc3ccccc23)C1c1ccco1 (stereo not given)
At 35 µM
  inhibition: 74% (active)

## COc1cccc(CNS(=O)(=O)c2csc(C(N)=O)c2)c1
At 35 µM
  inhibition: 5.7% (inactive)

## O=C(COc1ccc(Cl)cc1)Nc1ccccc1CO
At 35 µM
  inhibition: -15.9% (inactive)

## CC(=O)c1cnc(SCCN2C(=O)c3ccccc3C2=O)nc1C
At 35 µM
  inhibition: -11.9% (inactive)

## Cc1ccc(-n2nc3ccc(NC(=O)/C=C/c4ccco4)cc3n2)cc1C
At 35 µM
  inhibition: 71.7% (active)
Confirmation average, at 20 µM
  inhibition: 73.8%

## Cc1ccc(NS(=O)(=O)c2ccc(C(C)(C)C)cc2)cn1
At 35 µM
  inhibition: -2.4% (inactive)
